In the supplement of paper PMC10849652:
Of roughly 7,900 targets only a part is listed; those with a hit were picked by preference. About 0.6% of all pairs of compound and target were hits. Values without a mark were called inactive.

Assays:
Assay in all cases: log2 fold change, soluble protein after heating vs DMSO (PISA); higher = thermal stabilisation; K562 cells, 10 uM, 30 min; active = over 0.2 and 3.5 SD of the protein, either way, in both replicates (recomputed)
[1] = compound: CS(=O)(=O)c1ccc(-c2cnc(N)c(C(=O)Nc3ccccc3)n2)cc1
How it was run: (§1)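 K562 cells (2×10^6 cells/mL) were treated with 10 μM compound for 30 min, and aliquots were heated for 3 min over 48°C-58°C. Pooled aliquots were extracted in PBS with 0.5% NP-40 at 4°C, and the supernatant after 21,000xg for 90 min was measured by TMTpro 16plex LC-MS/MS with channel sums equalised. Reported thermal stability, relative to control samples and from duplicates, is a log2 fold change.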

crizotinib = compound: C[C@@H](Oc1cc(-c2cnn(C3CCNCC3)c2)cnc1N)c1c(Cl)ccc(F)c1Cl [crizotinib]
How it was run: as §1

[2] = compound: C[C@@H]1COCCN1C2=NC(=NC(=C2)C3(CC3)S(=O)(=O)C)C4=C5C=CNC5=CC=C4
How it was run: as §1

[3] = compound: C[C@H](C1=CC=C(C=C1)C(=O)NC2=C3C=CNC3=NC=C2)N
How it was run: as §1

duvelisib = compound: C[C@H](Nc1ncnc2nc[nH]c12)c1cc2cccc(Cl)c2c(=O)n1-c1ccccc1 [duvelisib]
How it was run: as §1

gandotinib = compound: Cc1cc(Nc2cc(CN3CCOCC3)c3nc(C)c(Cc4ccc(Cl)cc4F)n3n2)n[nH]1 [gandotinib]
How it was run: as §1

tozasertib = compound: Cc1cc(Nc2cc(N3CCN(C)CC3)nc(Sc3ccc(NC(=O)C4CC4)cc3)n2)n[nH]1 [tozasertib]
How it was run: as §1

[4] = compound: Cc1cc(SCc2sc(-c3ccc(C(F)(F)F)cc3)nc2C)ccc1OCC(=O)O
How it was run: as §1

doramapimod = compound: Cc1ccc(-n2nc(C(C)(C)C)cc2NC(=O)Nc2ccc(OCCN3CCOCC3)c3ccccc23)cc1 [doramapimod]
How it was run: as §1

ispinesib = compound: Cc1ccc(C(=O)N(CCCN)[C@@H](c2nc3cc(Cl)ccc3c(=O)n2Cc2ccccc2)C(C)C)cc1 [ispinesib]
How it was run: as §1

UniProt Q9H2G2, sequence (Q9H2G2 whole entry, looked up): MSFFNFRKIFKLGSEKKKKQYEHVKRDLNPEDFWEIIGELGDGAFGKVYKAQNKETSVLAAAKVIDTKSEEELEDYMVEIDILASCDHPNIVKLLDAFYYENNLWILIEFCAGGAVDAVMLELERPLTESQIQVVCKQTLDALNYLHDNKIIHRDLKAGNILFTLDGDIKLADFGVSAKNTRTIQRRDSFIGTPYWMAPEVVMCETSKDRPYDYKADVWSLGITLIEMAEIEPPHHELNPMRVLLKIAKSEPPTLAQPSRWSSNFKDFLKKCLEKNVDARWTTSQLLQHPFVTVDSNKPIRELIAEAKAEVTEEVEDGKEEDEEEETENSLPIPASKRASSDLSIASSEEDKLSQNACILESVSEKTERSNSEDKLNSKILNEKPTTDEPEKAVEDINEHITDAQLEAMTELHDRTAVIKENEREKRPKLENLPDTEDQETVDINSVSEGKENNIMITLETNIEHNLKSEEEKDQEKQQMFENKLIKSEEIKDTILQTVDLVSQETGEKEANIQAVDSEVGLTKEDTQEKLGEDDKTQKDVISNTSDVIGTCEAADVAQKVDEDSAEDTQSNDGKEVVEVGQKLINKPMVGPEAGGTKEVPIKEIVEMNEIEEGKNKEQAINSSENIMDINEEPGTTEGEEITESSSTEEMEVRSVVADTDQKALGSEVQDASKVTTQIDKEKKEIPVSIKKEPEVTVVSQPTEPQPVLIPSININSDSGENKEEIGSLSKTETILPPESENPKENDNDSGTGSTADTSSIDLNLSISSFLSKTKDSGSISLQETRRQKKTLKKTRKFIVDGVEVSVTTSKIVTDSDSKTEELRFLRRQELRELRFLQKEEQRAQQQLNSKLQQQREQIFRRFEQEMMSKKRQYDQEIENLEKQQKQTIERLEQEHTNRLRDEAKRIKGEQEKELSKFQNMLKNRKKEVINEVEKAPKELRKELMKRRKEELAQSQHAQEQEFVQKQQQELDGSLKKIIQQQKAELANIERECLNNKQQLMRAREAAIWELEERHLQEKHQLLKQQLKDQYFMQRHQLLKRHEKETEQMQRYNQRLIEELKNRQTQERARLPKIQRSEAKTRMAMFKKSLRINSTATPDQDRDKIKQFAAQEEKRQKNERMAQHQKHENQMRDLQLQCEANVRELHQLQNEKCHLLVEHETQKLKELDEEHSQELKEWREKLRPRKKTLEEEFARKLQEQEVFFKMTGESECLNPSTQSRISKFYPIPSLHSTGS
UniProt P50225, sequence (P50225 whole entry, looked up): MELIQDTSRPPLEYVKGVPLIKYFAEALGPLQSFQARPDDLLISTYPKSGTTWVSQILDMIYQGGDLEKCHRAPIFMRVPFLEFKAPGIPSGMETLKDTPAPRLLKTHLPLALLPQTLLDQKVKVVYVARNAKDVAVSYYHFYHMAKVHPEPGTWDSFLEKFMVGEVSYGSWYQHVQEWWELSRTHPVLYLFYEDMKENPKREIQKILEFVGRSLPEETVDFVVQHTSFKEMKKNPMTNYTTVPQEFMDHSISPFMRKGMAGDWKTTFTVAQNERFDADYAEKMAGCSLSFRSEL
UniProt Q9UHB9, sequence (Q9UHB9 whole entry, looked up): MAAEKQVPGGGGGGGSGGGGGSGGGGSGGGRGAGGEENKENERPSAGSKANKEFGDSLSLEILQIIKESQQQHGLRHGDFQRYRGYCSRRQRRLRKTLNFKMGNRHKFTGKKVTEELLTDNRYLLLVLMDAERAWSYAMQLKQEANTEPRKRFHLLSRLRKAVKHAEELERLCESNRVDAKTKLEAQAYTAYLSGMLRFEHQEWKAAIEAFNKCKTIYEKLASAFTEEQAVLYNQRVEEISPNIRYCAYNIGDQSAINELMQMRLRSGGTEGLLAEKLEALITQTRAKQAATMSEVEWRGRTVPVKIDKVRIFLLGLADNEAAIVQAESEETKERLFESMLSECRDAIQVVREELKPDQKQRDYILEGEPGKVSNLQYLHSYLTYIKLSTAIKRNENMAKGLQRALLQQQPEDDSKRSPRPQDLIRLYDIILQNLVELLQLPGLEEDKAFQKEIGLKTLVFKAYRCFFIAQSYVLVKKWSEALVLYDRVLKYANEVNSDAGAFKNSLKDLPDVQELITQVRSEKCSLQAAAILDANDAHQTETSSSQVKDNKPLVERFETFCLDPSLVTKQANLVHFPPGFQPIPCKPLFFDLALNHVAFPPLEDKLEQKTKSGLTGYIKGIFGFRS
UniProt Q9UBP0, sequence (Q9UBP0 whole entry, looked up): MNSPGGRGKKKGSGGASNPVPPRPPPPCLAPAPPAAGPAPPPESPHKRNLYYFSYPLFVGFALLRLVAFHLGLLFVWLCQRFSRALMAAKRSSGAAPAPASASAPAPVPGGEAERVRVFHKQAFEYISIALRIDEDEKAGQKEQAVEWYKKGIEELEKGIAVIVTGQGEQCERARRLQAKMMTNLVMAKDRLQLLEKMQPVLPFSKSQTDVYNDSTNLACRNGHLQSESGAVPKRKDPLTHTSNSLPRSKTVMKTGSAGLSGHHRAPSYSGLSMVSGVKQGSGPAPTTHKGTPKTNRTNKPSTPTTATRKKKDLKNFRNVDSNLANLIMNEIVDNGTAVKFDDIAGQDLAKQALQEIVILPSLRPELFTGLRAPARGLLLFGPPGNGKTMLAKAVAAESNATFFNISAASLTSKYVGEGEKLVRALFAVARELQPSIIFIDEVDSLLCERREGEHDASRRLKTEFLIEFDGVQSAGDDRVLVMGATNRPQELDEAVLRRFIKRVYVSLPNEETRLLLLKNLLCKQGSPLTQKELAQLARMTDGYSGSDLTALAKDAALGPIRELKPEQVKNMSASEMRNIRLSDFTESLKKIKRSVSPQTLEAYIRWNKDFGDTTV
UniProt Q9P2R7, sequence (Q9P2R7 whole entry, looked up): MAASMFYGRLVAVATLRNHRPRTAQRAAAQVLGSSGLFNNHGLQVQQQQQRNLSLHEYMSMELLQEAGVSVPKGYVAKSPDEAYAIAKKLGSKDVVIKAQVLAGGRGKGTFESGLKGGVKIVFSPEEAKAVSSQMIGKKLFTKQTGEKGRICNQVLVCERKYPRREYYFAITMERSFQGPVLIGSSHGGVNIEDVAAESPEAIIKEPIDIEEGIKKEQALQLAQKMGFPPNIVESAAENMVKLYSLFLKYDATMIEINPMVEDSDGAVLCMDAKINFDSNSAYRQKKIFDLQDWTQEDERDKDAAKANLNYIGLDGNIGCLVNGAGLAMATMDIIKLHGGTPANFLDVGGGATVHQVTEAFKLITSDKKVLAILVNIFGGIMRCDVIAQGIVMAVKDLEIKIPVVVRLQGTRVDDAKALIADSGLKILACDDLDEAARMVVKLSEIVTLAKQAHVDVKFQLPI
UniProt Q9Y2H1, sequence (Q9Y2H1 whole entry, looked up): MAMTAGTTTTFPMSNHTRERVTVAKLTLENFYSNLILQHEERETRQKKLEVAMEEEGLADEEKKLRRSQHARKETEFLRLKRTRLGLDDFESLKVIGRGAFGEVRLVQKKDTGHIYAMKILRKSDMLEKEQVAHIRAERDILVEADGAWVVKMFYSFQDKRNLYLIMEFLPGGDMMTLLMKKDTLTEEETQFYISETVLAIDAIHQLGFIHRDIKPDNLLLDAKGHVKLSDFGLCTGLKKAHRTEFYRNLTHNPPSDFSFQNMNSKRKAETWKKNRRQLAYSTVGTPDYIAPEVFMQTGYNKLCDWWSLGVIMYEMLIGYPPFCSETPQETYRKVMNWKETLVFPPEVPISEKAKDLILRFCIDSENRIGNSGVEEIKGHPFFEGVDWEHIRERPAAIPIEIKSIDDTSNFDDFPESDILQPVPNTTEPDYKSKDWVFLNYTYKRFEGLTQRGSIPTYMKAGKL
UniProt Q99523, sequence (Q99523 whole entry, looked up): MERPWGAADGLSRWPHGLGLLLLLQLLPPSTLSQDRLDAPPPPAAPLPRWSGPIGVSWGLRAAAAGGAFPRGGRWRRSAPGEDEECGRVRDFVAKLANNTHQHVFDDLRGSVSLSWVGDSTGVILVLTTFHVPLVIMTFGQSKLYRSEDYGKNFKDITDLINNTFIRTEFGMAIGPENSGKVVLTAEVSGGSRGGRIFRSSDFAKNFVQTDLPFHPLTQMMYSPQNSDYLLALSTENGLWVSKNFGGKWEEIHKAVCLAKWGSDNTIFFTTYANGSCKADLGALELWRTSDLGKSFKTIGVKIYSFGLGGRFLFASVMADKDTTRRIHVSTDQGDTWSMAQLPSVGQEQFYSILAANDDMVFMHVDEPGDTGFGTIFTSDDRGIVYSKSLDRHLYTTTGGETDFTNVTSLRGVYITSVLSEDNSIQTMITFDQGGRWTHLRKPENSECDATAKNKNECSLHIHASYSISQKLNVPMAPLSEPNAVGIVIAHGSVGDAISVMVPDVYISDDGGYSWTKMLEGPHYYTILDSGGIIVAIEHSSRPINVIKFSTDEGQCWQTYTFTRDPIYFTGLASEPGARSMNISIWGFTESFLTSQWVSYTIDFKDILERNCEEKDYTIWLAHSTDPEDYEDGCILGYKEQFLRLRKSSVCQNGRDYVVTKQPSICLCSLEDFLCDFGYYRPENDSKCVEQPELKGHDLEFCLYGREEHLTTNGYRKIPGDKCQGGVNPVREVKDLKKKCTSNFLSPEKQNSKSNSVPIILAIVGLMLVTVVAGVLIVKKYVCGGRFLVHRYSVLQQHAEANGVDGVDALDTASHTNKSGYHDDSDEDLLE
UniProt P15907, sequence (P15907 whole entry, looked up): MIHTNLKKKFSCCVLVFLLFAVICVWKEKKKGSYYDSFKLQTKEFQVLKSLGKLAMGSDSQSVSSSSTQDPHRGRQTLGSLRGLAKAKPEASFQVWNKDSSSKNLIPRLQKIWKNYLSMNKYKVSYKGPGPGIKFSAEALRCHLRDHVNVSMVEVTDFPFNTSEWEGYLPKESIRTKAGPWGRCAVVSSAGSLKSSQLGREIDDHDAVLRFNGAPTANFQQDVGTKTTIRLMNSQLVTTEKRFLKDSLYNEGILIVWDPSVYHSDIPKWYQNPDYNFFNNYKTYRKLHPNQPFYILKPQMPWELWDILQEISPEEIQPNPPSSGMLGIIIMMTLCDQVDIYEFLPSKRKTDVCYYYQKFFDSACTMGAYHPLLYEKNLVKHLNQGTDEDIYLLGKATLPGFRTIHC

Target | log2 fold change [1] | log2 fold change (crizotinib) | log2 fold change [2] | log2 fold change [3] | log2 fold change (duvelisib) | log2 fold change (gandotinib) | log2 fold change (tozasertib) | log2 fold change [4] | log2 fold change (doramapimod) | log2 fold change (ispinesib)
SULT1A1 (UniProt P50225) | -0.019 | 0.065 | 0.065 | -0.073 | -0.101 | -0.029 | 0.006 | 0.035 | 0.016 | -0.018
SUCLA2 (UniProt Q9P2R7) | 0.034 | 0.001 | 0.087 | -0.011 | 0.04 | -0.058 | -0.043 | 0.012 | 0.003 | -0.064
ST6GAL1 (UniProt P15907) | -0.064 | -0.189 | -0.005 | 0.037 | 0.073 | 0.014 | 0.001 | 0.018 | 0.083 | 0.002
SLK isoform 2 (UniProt Q9H2G2) | 0.016 | -0.068 | 0.07 | 0.014 | 0.072 | 0.102 | -0.225 | 0.052 | -0.118 | 0.021
TAF9 (UniProt Q16594) | -0.029 | 0.043 | 0.007 | 0.116 | 0.009 | -0.047 | -0.034 | -0.131 | -0.019 | -0.007
SPG21 (UniProt Q9NZD8) | 0.077 | -0.24 | 0.053 | 0.013 | 0.003 | 0 | 0.026 | 0.052 | 0.091 | -0.093
SPART (UniProt Q8N0X7) | 0.006 | -0.107 | 0.056 | 0.101 | 0.053 | -0.088 | 0.044 | 0.055 | 0.014 | -0.001
TIAL1 isoform 2 (UniProt Q01085) | 0.008 | -0.039 | 0.023 | -0.014 | 0.006 | -0.048 | -0.023 | 0.046 | -0.054 | 0.01
TECR (UniProt Q9NZ01) | -0.002 | -0.247 | 0.054 | 0.045 | 0.05 | -0.344 (active) | -0.031 | 0.044 | -0.095 | -0.501 (active)
THADA (UniProt Q6YHU6) | 0.01 | -0.168 | 0.05 | 0.018 | 0.046 | -0.239 (active) | -0.052 | 0.083 | 0.001 | -0.133
SORT1 (UniProt Q99523) | 0.007 | -0.742 (active) | -0.019 | -0.051 | 0.023 | -0.069 | -0.001 | -0.066 | -0.042 | -0.032
SLC44A2 isoform 2 (UniProt Q8IWA5) | 0.019 | 0.113 | 0.026 | -0.123 | 0.154 | -0.017 | -0.022 | -0.046 | 0.055 | 0.069
SPECC1 (UniProt Q5M775) | -0.104 | -0.085 | -0.02 | 0.045 | 0.014 | -0.18 | 0.007 | -0.036 | 0.137 | -0.079
TIMM29 (UniProt Q9BSF4) | 0.044 | 0.08 | 0.065 | -0.033 | -0.015 | -0.014 | 0.012 | 0.02 | 0.185 | 0.033
SLC4A2 (UniProt P04920) | 0.114 | -0.053 | 0.013 | 0.126 | -0.015 | -0.075 | -0.069 | -0.058 | 0.07 | -0.099
TGFBR1 isoform 2 (UniProt P36897) | 0.254 (active) | 0.133 | -0.031 | 0.024 | -0.019 | 0.101 | 0.026 | 0.014 | -0.005 | -0.156
SPAST (UniProt Q9UBP0) | 0.002 | -0.074 | 0.043 | 0.001 | 0.069 | -0.025 | -0.01 | 0.15 | -0.078 | -0.001
SNRPB2 (UniProt P08579) | -0.014 | 0.02 | -0.024 | 0.008 | -0.017 | 0.026 | -0.008 | -0.048 | -0.01 | 0.027
STK38L (UniProt Q9Y2H1) | 0.028 | 0.065 | 0.069 | -0.055 | -0.04 | -0.105 | 0.003 | 0.116 | -0.022 | -0.093
STEAP3 isoform 2 (UniProt Q658P3) | 0.065 | -0.003 | 0.022 | -0.013 | 0.054 | -0.032 | -0.006 | 0.012 | 0.003 | -0.159
TEX264 (UniProt Q9Y6I9) | 0.361 | 0.079 | 0.064 | 0.176 | 0.037 | -0.059 | 0.113 | -0.028 | 0.039 | -0.016
STAT6 (UniProt P42226) | -0.083 | -0.037 | 0.028 | -0.011 | -0.132 | -0.269 | 0.171 | -0.123 | 0.043 | -0.033
SNX6 (UniProt Q9UNH7) | -0.169 | -0.323 | -0.014 | -0.033 | -0.277 | -0.5 (active) | -0.118 | 0.061 | -0.036 | -0.281
SRSF2 (UniProt Q01130) | 0.005 | 0.023 | -0.107 | 0.006 | 0.013 | 0.092 | -0.037 | -0.006 | -0.033 | -0.036
STAM2 (UniProt O75886) | 0.114 | -0.008 | 0.041 | -0.049 | -0.031 | -0.126 | 0.054 | 0.028 | -0.022 | -0.049
SUPT16H (UniProt Q9Y5B9) | 0.138 | -0.062 | 0.251 | -0.093 | 0.084 | -0.024 | 0.234 | 0.248 | -0.047 | 0.028
TM9SF4 (UniProt Q92544) | -0.029 | -0.141 | 0.036 | 0.04 | -0.015 | -0.189 | 0.006 | 0.044 | 0.034 | -0.143
SRPRA (UniProt P08240) | 0.066 | 0.036 | 0.061 | 0.01 | 0.036 | -0.042 | -0.009 | 0.063 | -0.044 | 0.045
SRP68 (UniProt Q9UHB9) | 0.004 | -0.134 | -0.02 | 0.15 | -0.017 | -0.064 | 0.054 | 0.112 | 0.029 | -0.209
TAX1BP1 (UniProt Q86VP1) | -0.001 | -0.009 | -0.058 | 0.042 | 0.168 | 0.156 | 0.152 | 0.069 | 0.062 | -0.067
